Source: PubChem (National Center for Advancing Translational Sciences (NCATS))
Only a selection was taken, and hits are over-represented in it overall.
G9a inh: blocks human histone lysine methyltransferase G9a; Potency, µM (doses to about 102 µM), for the others: top-dose activity, negative = inhibition, most hits filed as inhibitors; AID 504332; Q96KQ7; 350,000 compounds, 8.8% hits; G9a H3K9 monomethylation, AlphaScreen, 2 h; also: % is scaled to controls: 0 for no effect and ±100 for the full control effect; nearly all actives have a fitted effect of over 75% in size
Target sequence (Q96KQ7 913-1193 limits assumed): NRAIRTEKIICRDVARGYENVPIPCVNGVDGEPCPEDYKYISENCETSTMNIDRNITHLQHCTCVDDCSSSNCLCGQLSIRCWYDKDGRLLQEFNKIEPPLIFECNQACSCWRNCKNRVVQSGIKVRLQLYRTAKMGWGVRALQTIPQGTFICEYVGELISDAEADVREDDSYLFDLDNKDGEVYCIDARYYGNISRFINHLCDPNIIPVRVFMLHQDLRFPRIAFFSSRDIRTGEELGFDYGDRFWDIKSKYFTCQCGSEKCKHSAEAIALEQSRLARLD
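AlphaScreen detection with an anti-monomethyl H3K9 antibody quantified product after a 2 h room-temperature reaction containing 500 nM biotinylated H3K9 peptide, 20 µM SAM and 20 nM enzyme, which had been preincubated 15 min with compound.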
12-LOX inh: blocks human arachidonate 12S-lipoxygenase; P18054; purified 12hLO, xylenol orange hydroperoxide absorbance; Potency, µM (doses to about 108 µM), without a hit: at the highest dose activity change, negative = inhibition, actives largely listed as inhibitors; 580,000 compounds, 1.1% hits; AID 1671190; also: % is scaled to controls: 0 for no effect and ±100 for the full control effect
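Purified human 12hLO (150 nM final) in 25 mM Hepes, 0.01% Triton X-100, pH 7.0 was preincubated 15 min at room temperature with compound. Then 40 uM arachidonic acid was added, 30 min. Hydroperoxide was read by Fe-XO absorbance ratio 573/405 nm.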
VDR inhibitor: vitamin D3 receptor (human) inhibition; P11473; VDR-SRC2-3 peptide fluorescence polarization, 2 h; Potency, µM, for the others: max response, negative = inhibition, hits mostly inhibitors; 400,000 compounds, 0.93% hits; AID 504847; also: % is scaled to controls: 0 for no effect and ±100 for the full control effect
Target sequence (P11473 whole entry, looked up): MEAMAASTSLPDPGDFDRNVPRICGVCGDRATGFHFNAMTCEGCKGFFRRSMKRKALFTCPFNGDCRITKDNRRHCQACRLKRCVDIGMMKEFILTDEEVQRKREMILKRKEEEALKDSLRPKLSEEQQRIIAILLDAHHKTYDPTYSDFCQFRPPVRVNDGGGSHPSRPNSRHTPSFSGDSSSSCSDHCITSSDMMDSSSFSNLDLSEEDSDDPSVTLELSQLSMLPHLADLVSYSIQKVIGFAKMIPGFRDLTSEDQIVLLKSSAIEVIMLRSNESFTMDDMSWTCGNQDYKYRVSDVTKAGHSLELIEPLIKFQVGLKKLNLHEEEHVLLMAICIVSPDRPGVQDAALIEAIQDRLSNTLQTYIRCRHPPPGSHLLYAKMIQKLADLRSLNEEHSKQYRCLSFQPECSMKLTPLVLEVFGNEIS
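VDR–SRC2-3 interaction, FP format. Cmpds 23 nl via pintool, brief spin, 2 h ambient incubation.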
GRP78 ERSR act: induces the endoplasmic reticulum stress response in human glioma cells; U87-MG GRP78 promoter luciferase reporter, 16 h; Potency, µM, for the others: at the highest dose activation, usual class: activators; 420,000 compounds, 0.02% hits; also: series mostly up to about 76 µM; % of control where 0% means no effect; nearly all actives have a fitted effect of over 35% in size
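Stably transfected U87-MG human glioma cells carrying a GRP78-based luminescent sensor were seeded at 1000 cells/well, pin-dosed with compounds and incubated 16 h. Luciferase reagent was then added, and end-point luminescence was read after 10 min at room temperature.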
Sfp PPTase inh: Sfp phosphopantetheinyl transferase inhibition | AID 1490 | Q9F4F7 | 310,000 compounds, 3.5% hits | Potency, µM, for inactives: largest response in the series, negative = inhibition, actives largely listed as inhibitors | Biochemical Sfp PPTase activity, qHTS;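 also: the enzyme is Sfp with the accession as filed and its product quenches rhodamine fluorescence; 0% = enzyme reaction without inhibitor and -100% = no enzyme wells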
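Fluorescence-quenching assay: 15 nM Sfp-PPTase preincubated 15 min at room temperature with compound, then 5 uM rhodamine-CoA and 12.5 uM BHQ-2-labelled YbbR peptide added. Fluorescence (ex 525/em 598 nm) read at start and after 30 min; difference gives rate.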
* hit, by the source's call; u = inconclusive; x = no result given; [ ] = dose if it differs, or a comment. Calls follow the shape of the dose curve; as a rule, active = well fitted curve in the direction sought with a large enough effect; inconclusive = small, poorly fitted or top-dose-only effect, or another doubt; inactive = no such curve, though single readings can be large; an effect the other way counts as inactive or inconclusive. Potency is read from the fitted curve at half-maximal effect.

SMILES	G9a inh	12-LOX inh	VDR inhibitor	GRP78 ERSR act	Sfp PPTase inh
O=C(CC1CCN(C(=O)c2ccc3nc(-c4ccccc4)oc3c2)CC1)NCCN1CCCCC1	x	-6%	x	x	x
CC(=C1SC(=S)NC1=O)c1ccc(Cl)c(O)c1	x	28µM*	x	x	x
NC(=S)N/N=C/c1ccc(-c2ccc(Cl)c(Cl)c2)o1	-35%[59 µM]	u	-14%	1%	45µM*
O=C(COc1c(Br)cc(Br)c2cccnc12)Nc1ccccc1F	45µM*	u	-18%	3%	-13%
CCn1cc(CN2CCC(N3C(=O)C4(CCCC4)C3c3ccccc3)CC2)cn1 (centres undefined)	x	37%	x	x	x
Cc1ccc(S(=O)(=O)N2CCCCC2)cc1NC(=O)CNCc1ccco1	x	2%	-13%	-7%	6.3µM*
CCc1cc(-c2n[nH]c(=S)n2-c2ccccc2C)cs1	1.8µM*	x	-2%	0%	15%
Cc1ccc(S(=O)(=O)N(C)C)cc1NC(=O)Nc1ccccc1F	50µM*	0%	3%	1%	4%
CN(C)CCCn1c(-c2ccc(COc3ccc(Br)cc3)o2)n[nH]c1=S	x	14µM*	x	x	x
COc1cc(C2c3c(-c4cc(C)cc(C)c4O)n[nH]c3C(=O)N2CCCO)cc(OC)c1OC (centres undefined)	u	-13%	16%	-6%	0%
Cc1ccc(-c2ccc(/C=N/NC(N)=S)o2)cc1	8.9µM*	45µM*	89µM*	10%	20µM*
Cc1noc(C)c1-c1cc2cc(C(C)C)oc2c(N(C)CCN(C)C)n1	x	9%[176 µM]	x	x	x
COc1ccc(Cc2nnc(NC(=O)c3c(-c4ccccc4)noc3C)s2)cc1	u	32%	2%	-2%	11%
CCN(CC(=O)Nc1ccc2c(c1)CCC2)Cc1nc2ccccc2c(=O)[nH]1	u	-8%	-1%	3%	u
CCOC(=O)c1nc2ccccc2nc1Nc1cccc(OC)c1	x	-28%	x	x	x
CSC(=S)N/N=C(\C)c1ccc(Br)cc1	u	45µM*	-4%	6%	-26%
Cc1c([N+](=O)[O-])cc(N2C(=O)C=CC2=O)cc1[N+](=O)[O-]	x	x	-7%	-4%	x
COc1ccc(OC)c(C2CC(=O)N3CN(c4ccccc4F)CSC3=C2C#N)c1 (centres undefined)	2.2µM*	u	35µM*	-2%	u
COc1cc2c(cc1NC(=O)C(C)Sc1cccc[n+]1[O-])oc1ccccc12 (centres undefined)	u	-21%	5%	5%	-54%
CN(CC(=O)Nc1nccs1)S(=O)(=O)c1ccc(Cl)cc1	x	11%	x	x	x
COc1ccc(C2=Nc3ccccc3N(C(=O)c3ccc(C)cc3)C2C(=O)Nc2c(C)cccc2C)cc1 (centres undefined)	x	0.79µM*	x	x	x
COc1ccc(NC(C)=O)cc1NC(C)C(=O)N(C)Cc1cccc(F)c1 (centres undefined)	x	-3%	x	x	x
CCC(CC)=NNc1ccc([N+](=O)[O-])cc1[N+](=O)[O-]	9%	-12%	-9%	-1%	9%
CCOC(=O)C1CCN(C(=O)c2cc3cc(OCC)ccc3n2C)CC1	x	15%	x	x	x
CCOc1ccccc1N1C(=O)CC(Nc2ccc(N3CCOCC3)cc2)C1=O (centres undefined)	u	-27%	-4%	-3%	-13%
SMILES	G9a inh	12-LOX inh	VDR inhibitor	GRP78 ERSR act	Sfp PPTase inh
CC1(C)CC(=O)c2sc(NS(=O)(=O)c3cc(Cl)ccc3Cl)nc2C1	u	-22%	-7%	0%	-24%
Cn1c(SCC(=O)N2CCN(c3ccccc3)CC2)nnc1-c1ccco1	28%	-29%	9%	-4%	-8%
O=C(CCC1CCCC1)NCc1cccnc1	x	1%	x	x	x
Cn1c(-c2cccc3ccccc23)n[nH]c1=S	5µM*	-16%	-2%	-6%	-4%
Cc1nc2c(c(-c3ccc(O)cc3)n1)CN(C(=O)c1cccc(Cl)c1)CC2	x	-7%	x	x	x
O=C(c1nc2ccc(Cl)cn2c1CN1CCC(CO)CC1)N1CCc2ccccc2C1	93%	-19%	-13%	-2%	10%
CC(=O)C(C)Oc1ccc2c3c(c(=O)oc2c1)CCCCC3 (centres undefined)	-34%[12.7 µM]	-9%	15%	0%	71µM*
N#CC1=C(N)OC2=C(CC/C2=C\c2ccccc2Cl)C1c1ccccc1Cl (centres undefined)	22µM*	u	-13%	-4%	-7%
CN1CCC(Cn2ccc3c(N4CCOCC4)nc(-c4ccc5cn[nH]c5c4)cc32)CC1	x	3%[176 µM]	x	x	x
CCOC(=O)C1=CN(CC2CCCO2)C=C(C(=O)OCC)C1c1ccccc1C(F)(F)F (centres undefined)	117%[59 µM]	-1%	-2%	-5%	40µM*
O=C(CSc1nc2ccc([N+](=O)[O-])cc2[nH]1)NC1CCCCC1	9%[59 µM]	1%	0%	-2%	17%
N#C/C(=C\c1ccc(-c2ccccc2[N+](=O)[O-])o1)C(=O)N1CCOCC1	u	-10%	15%	9%	12%
O=C(CSc1nc2ccccc2c(=O)n1-c1ccccc1)N1CCCC1	50µM*	-16%	0%	-4%	4%
CCC(CO)n1c(=S)[nH]c2cc(OC)c(OC)cc2c1=O (centres undefined)	18µM*	-27%	-2%	-2%	-30%
COc1ccc(-n2nc(C)c([C@@H]3C=C[C@@H](NS(=O)(=O)c4cccs4)C3)c2C)cc1	x	2%[176 µM]	x	x	x
COC(=O)C(Br)(C(=O)OC)C(OC)(C(=O)OC)C(=O)OC	x	0.71µM*	x	x	x
N#Cc1nc(C2CC2)oc1N1CCN(Cc2cccc(Cl)c2)CC1	x	-25%	x	x	x
Cn1c(=O)c([N+](=O)[O-])c(NCc2ccccc2)c2ccccc21	50µM*	u	6%	-4%	1%
O=C1/C(=C\c2ccc3c(c2)OCO3)CCC/C1=C/c1ccc2c(c1)OCO2	14µM*	318%	-2%	16%	-27%
CC(C)CC(=O)NCC12CC3CC(CC(C3)C1)C2	x	1%	x	x	x
COCCn1c(N2CCN(Cc3c(F)cccc3Cl)CC2)nc2c1c(=O)[nH]c(=O)n2C	x	30%	x	x	x
O=C(NC1CCCCC1)C(c1ccc(F)cc1)N(Cc1ccco1)C(=O)c1ccccn1 (centres undefined)	22%[12.7 µM]	-17%	3%	-4%	19%
CSc1ccccc1NC(=O)/C=C/c1ccc(F)cc1	x	4%	x	x	x
CCc1ccccc1NC(=O)CCS(=O)(=O)c1ccc(Br)cc1	50µM*	3%	-10%	-2%	22%
CCOC(=O)CCc1c(C)nc(SCCN2CCCC2)c(C#N)c1C	40µM*	0%	3%	-8%	-4%
O=C(CN1CCN(Cc2ccc3c(c2)OCO3)CC1)Nc1ccc2c(c1)OCO2	18%[12.7 µM]	5%	0%	-1%	-7%
